Experimental data as given in PubChem BioAssay (EPA / NIEHS).
More than one record can exist for a structure, and the calls need not agree. Activity calls are given as the source filed them. The calls were made as follows: active = hit-call score of the fitted dose curve at least 0.9, where 1 is the maximum; inactive = score below 0.9.

What was measured:
[1] = read-out: Interleukin-1 alpha (IL1a), IL1A (gene 3552); test: BSK_KF3CT_IL1a: BioMAP Diversity Plus: KF3CT Assay for Interleukin-1 alpha (IL1a) Biomarker Activity (AID 2283070); details: primary human keratinocytes with fibroblasts; actives raise or lower the signal
Summary of the method: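 Human keratinocyte plus foreskin fibroblast primary co-culture, sampled 24 h after chemical dosing. IL-1a measured by ELISA; responses fitted bidirectionally against DMSO baseline (negative control), so gain or loss of signal both count.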

[2] = read-out: Transforming growth factor beta 1 (TGFb1), TGFB1 (gene 7040); test: BSK_KF3CT_TGFb1: BioMAP Diversity Plus: KF3CT Assay for Transforming growth factor beta 1 (TGFb1) Biomarker Activity (AID 2283072); details: primary human keratinocytes with fibroblasts; actives raise or lower the signal
Summary of the method: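 Human keratinocyte plus foreskin fibroblast primary co-culture, dosed with chemical for 24 h. TGF-b1 quantified by ELISA. Activity fitted bidirectionally against DMSO negative control as baseline.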

[3] = read-out: C-C motif chemokine 2 (Homo sapiens) (UniProt P13500); test: BSK_KF3CT_MCP1: BioMAP Diversity Plus: KF3CT Assay for Monocyte Chemoattractant Protein 1 (MCP1/CCL2) Biomarker Activity (AID 2283073); details: primary human keratinocytes with fibroblasts; actives raise or lower the signal
Summary of the method: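 ELISA read-out of MCP-1, 24 h post-dose, in primary human skin keratinocytes co-cultured with fibroblasts. Parallel SRB staining monitors cytotoxicity; changes fitted both directions relative to DMSO.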

[4] = read-out: Matrix Metallopeptidase 9 (MMP9), MMP9 (gene 4318); test: BSK_KF3CT_MMP9: BioMAP Diversity Plus: KF3CT Assay for Matrix Metallopeptidase 9 (MMP9) Biomarker Activity (AID 2283074); details: primary human keratinocytes with fibroblasts; actives raise or lower the signal
Summary of the method: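 Keratinocyte plus foreskin fibroblast human primary skin co-culture was dosed with chemical and MMP-9 was quantified by ELISA 24 h later. Bidirectional curve fitting used DMSO as negative control and activity baseline.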

[5] = read-out: urokinase plasminogen activator (uPA), PLAU (gene 5328); test: BSK_KF3CT_uPA: BioMAP Diversity Plus: KF3CT Assay for urokinase plasminogen activator (uPA) Biomarker Activity (AID 2283075); details: primary human keratinocytes with fibroblasts; actives raise or lower the signal
Summary of the method: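 Human keratinocyte plus foreskin fibroblast primary co-culture exposed to chemical for 24 h. uPA levels were quantified by ELISA, and activity was fitted bidirectionally against a DMSO negative-control baseline.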

CD40, CD40 (gene 958) [6] = test: BSK_LPS_CD40: BioMAP Diversity Plus: LPS Assay for CD40 Biomarker Activity (AID 2283076); details: primary human HUVEC with PBMC; actives raise or lower the signal
Summary of the method: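 In the LPS system of human endothelial cells with peripheral blood mononuclear cells, CD40 levels were read by ELISA 24 h post-treatment. Signal changes in either direction were fitted against the DMSO baseline, with parallel SRB protein staining.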

[7] = read-out: E-selectin (Homo sapiens) (UniProt P16581); test: BSK_LPS_Eselectin: BioMAP Diversity Plus: LPS Assay for Eselectin Biomarker Activity (AID 2283077); details: primary human HUVEC with PBMC; actives raise or lower the signal
Summary of the method: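 E-selectin ELISA on LPS-stimulated endothelial cell/PBMC co-cultures, read 24 h post-treatment; gains and losses fitted against DMSO. Parallel SRB staining (0.1% SRB after 10% TCA fixation, 560 nm) flags overt cytotoxicity.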

[8] = read-out: Interleukin-8 (IL8), CXCL8 (gene 3576); test: BSK_LPS_IL8: BioMAP Diversity Plus: LPS Assay for Interleukin-8 (IL8) Biomarker Activity (AID 2283078); details: primary human HUVEC with PBMC; actives raise or lower the signal
Summary of the method: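 ELISA read-out of IL-8 after 24 h chemical treatment of LPS-activated endothelial/PBMC human primary co-cultures. Changes either up or down relative to DMSO; overt cytotoxicity checked by sulforhodamine B staining in parallel wells.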

[9] = BSK_LPS_SRB: Viability Assessment in the BioMAP Diversity Plus: LPS Assay (AID 2283079); details: primary human HUVEC with PBMC;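 also: total protein by sulforhodamine B absorbance as a cytotoxicity measure; measured one day after compound addition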
Summary of the method: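 SRB viability endpoint: cells fixed with 10% TCA, stained with 0.1% SRB, read at 560 nm, 24 h post-dose. HUVEC/PBMC co-culture; signal change in either direction scored relative to DMSO.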

[10] = read-out: Interleukin-1 alpha (IL1a), IL1A (gene 3552); test: BSK_LPS_IL1a: BioMAP Diversity Plus: LPS Assay for Interleukin-1 alpha (IL1a) Biomarker Activity (AID 2283080); details: primary human HUVEC with PBMC; actives raise or lower the signal
Summary of the method: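 Readout is IL-1a level by ELISA, 24 h post-dose, fitted as gain or loss relative to DMSO. System: LPS-activated human primary co-culture of vascular endothelium and peripheral blood mononuclear cells, with parallel SRB total-protein cytotoxicity.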

[11] = read-out: Monocyte Chemoattractant Protein-1 (MCP1), CCL2 (gene 6347); test: BSK_LPS_MCP1: BioMAP Diversity Plus: LPS Assay for Monocyte Chemoattractant Protein-1 (MCP1) Biomarker Activity (AID 2283081); details: primary human HUVEC with PBMC; actives raise or lower the signal;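 as to AC50: secreted MCP-1 protein quantified by ELISA in culture supernatant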
Summary of the method: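 Secreted MCP-1 read by ELISA at 24 h post-dosing in an LPS-activated co-culture of endothelial cells with peripheral blood mononuclear cells. Fits run in both directions, DMSO as baseline; parallel SRB staining tracks overt cytotoxicity.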

[12] = BSK_LPS_PGE2: BioMAP Diversity Plus: LPS Assay for Prostaglandin E2 (PGE2) Biomarker Activity (AID 2283082); details: primary human HUVEC with PBMC; actives raise or lower the signal
Summary of the method: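 HUVEC plus PBMC co-culture stimulated with LPS; secreted PGE2 quantified by ELISA 24 h after chemical dosing. Activity fitted bidirectionally against DMSO as negative control and baseline; parallel SRB total-protein staining served as cytotoxicity check.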

[13] = read-out: Macrophage colony-stimulating factor (MCSF), CSF1 (gene 1435); test: BSK_LPS_MCSF: BioMAP Diversity Plus: LPS Assay for Macrophage colony-stimulating factor (MCSF) Biomarker Activity (AID 2283083); details: primary human HUVEC with PBMC; actives raise or lower the signal
Summary of the method: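 Bidirectional fitting against DMSO was applied to M-CSF levels read by ELISA at 24 h post-dose. The system pairs human umbilical vein endothelium with peripheral blood mononuclear cells; parallel SRB staining tracked cytotoxicity.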

[14] = read-out: Tissue Factor, F3 (gene 2152); test: BSK_LPS_TissueFactor: BioMAP Diversity Plus: LPS Assay for Tissue Factor Biomarker Activity (AID 2283084); details: primary human HUVEC with PBMC; actives raise or lower the signal
Summary of the method: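 Compound was added to an endothelial cell/PBMC co-culture, and after 24 h tissue factor (CD142) was read by ELISA. Gain or loss of signal was fitted against a DMSO baseline, and parallel SRB staining (560 nm) tracked overt cytotoxicity.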

[15] = read-out: Tumor necrosis factor (Homo sapiens) (UniProt P01375); test: BSK_LPS_TNFa: BioMAP Diversity Plus: LPS Assay for Tumour Necrosis Factor alpha (TNFa) Biomarker Activity (AID 2283085); details: primary human HUVEC with PBMC; actives raise or lower the signal
Summary of the method: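 Human umbilical vein endothelial cells co-cultured with PBMC were exposed to test chemical and TNFa measured by ELISA 24 h after dosing. Bidirectional curve fitting was done relative to DMSO as negative control and baseline.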

[16] = read-out: Vascular cell adhesion molecule 1 (VCAM1), VCAM1 (gene 7412); test: BSK_LPS_VCAM1: BioMAP Diversity Plus: LPS Assay for Vascular cell adhesion molecule 1 (VCAM1) Biomarker Activity (AID 2283086); details: primary human HUVEC with PBMC; actives raise or lower the signal
Summary of the method: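 Human umbilical vein endothelial cells co-cultured with peripheral blood mononuclear cells under LPS stimulation were exposed to test chemical for 24 h. VCAM-1 levels were then measured by ELISA, with bidirectional curve fitting relative to DMSO as negative control and baseline.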

CD38, CD38 (gene 952) = test: BSK_SAg_CD38: BioMAP Diversity Plus: SAg Assay for CD38 Biomarker Activity (AID 2283087); details: primary human HUVEC with PBMC; actives raise or lower the signal
Summary of the method: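 Fluorescence ELISA of cell-surface CD38 served as the read-out, with either increase or decrease fitted against DMSO controls. Cells were a human umbilical vein endothelium plus PBMC co-culture under SEB/TSST-1 stimulation, measured 24 h after dosing.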

CD40, CD40 (gene 958) [17] = test: BSK_SAg_CD40: BioMAP Diversity Plus: SAg Assay for CD40 Biomarker Activity (AID 2283088); details: primary human HUVEC with PBMC; actives raise or lower the signal
Summary of the method: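 CD40 is measured by fluorescence ELISA in an endothelial/PBMC primary human co-culture at 24 h post-dose. Fitting is bidirectional, DMSO baseline. Parallel SRB staining (560 nm) flags cytotoxicity.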

[18] = read-out: TIMP metallopeptidase inhibitor 2 (TIMP2), TIMP2 (gene 7077); test: BSK_KF3CT_TIMP2: BioMAP Diversity Plus: KF3CT Assay for TIMP metallopeptidase inhibitor 2 (TIMP2) Biomarker Activity (AID 2283071); details: primary human keratinocytes with fibroblasts; actives raise or lower the signal
Summary of the method: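 Human primary keratinocyte/foreskin fibroblast co-culture dosed with chemical and sampled at 24 h. TIMP-2 levels quantified by ELISA; bidirectional fitting against DMSO negative control as baseline.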

CD69, CD69 (gene 969) = test: BSK_SAg_CD69: BioMAP Diversity Plus: SAg Assay for CD69 Biomarker Activity (AID 2283089); details: primary human HUVEC with PBMC; actives raise or lower the signal
Summary of the method: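 Primary human vascular co-culture (umbilical vein endothelium with peripheral blood mononuclear cells) exposed to test chemical for 24 h. CD69 levels quantified by fluorescence ELISA; DMSO served as negative control for bidirectional fitting.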

Measured: AC50

Tumor necrosis factor (Homo sapiens), sequence (P01375 whole entry, looked up): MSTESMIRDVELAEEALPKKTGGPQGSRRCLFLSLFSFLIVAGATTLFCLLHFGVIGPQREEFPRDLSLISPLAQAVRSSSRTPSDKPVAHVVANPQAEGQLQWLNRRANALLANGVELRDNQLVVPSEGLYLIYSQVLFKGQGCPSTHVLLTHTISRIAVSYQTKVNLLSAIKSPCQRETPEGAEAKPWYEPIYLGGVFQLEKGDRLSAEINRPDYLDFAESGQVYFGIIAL
E-selectin (Homo sapiens), sequence (P16581 whole entry, looked up): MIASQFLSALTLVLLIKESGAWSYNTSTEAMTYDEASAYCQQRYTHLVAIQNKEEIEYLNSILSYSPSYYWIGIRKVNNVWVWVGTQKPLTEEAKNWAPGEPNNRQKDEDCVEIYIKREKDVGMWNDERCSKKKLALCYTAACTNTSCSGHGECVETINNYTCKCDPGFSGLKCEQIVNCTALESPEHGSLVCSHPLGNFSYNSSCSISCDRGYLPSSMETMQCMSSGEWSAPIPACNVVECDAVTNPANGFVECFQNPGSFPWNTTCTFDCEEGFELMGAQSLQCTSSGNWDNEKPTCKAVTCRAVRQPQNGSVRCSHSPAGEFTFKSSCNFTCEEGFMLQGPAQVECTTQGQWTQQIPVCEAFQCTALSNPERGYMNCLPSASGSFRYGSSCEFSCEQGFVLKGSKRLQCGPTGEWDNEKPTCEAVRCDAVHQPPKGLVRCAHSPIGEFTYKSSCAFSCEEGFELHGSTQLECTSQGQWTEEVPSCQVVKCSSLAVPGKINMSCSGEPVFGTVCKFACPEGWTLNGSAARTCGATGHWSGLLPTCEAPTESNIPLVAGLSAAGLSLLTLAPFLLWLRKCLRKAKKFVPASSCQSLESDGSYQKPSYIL

Nc1ccc2ccccc2c1
not listed: [18] | CD69, CD69 (gene 969)
inactive: all other assays above

CCC1(c2ccccc2)C(=O)N=C(O)NC1=O (stereo unspecified)
not listed: [18] | CD69, CD69 (gene 969)
inactive: all other assays above

OCC(F)(F)OC(F)(F)C(F)(F)OC(F)(F)CO
not listed: [2]
inactive: all other assays above

OCC(F)(F)OC(F)(F)C(F)(F)OC(F)(F)C(F)(F)OC(F)(F)CO
inactive: [1] | [18] | [3] | [4] | [5] | CD40, CD40 (gene 958) [6] | [8] | [9] | [10] | [11] | [12] | [13] | [14] | [15] | [16] | CD38, CD38 (gene 952) | CD40, CD40 (gene 958) [17]
active: CD40, CD40 (gene 958) [6] 7.62 µM | [9] 30 µM | CD38, CD38 (gene 952) 24.3 µM | CD40, CD40 (gene 958) [17] 30 µM

FC(F)(F)C(F)(C(F)(F)F)C(F)(F)C(F)(F)CC1CO1 (stereo unspecified)
not listed: [2] | [7] | CD69, CD69 (gene 969)
inactive: all other assays above

CCOP(=S)(S)OCC
active: [10] 36.6 µM
not listed: [7]
inactive: all other assays above

O=S1(=O)OCC2C(CO1)C1(Cl)C(Cl)=C(Cl)C2(Cl)C1(Cl)Cl (stereo unspecified)
active: [2] 35.6 µM | [11] 10.5 µM
not listed: [7]
inactive: all other assays above
